# High-throughput results from PubChem BioAssay.
# HTT cytoprotect: cytoprotection in Huntington HTT-Q103 PC12 cell model. Potency, µM (doses to about 56.4 µM), without a hit: cytoprotection (ATP increase), usual class: activators. PC12 HTT-Q103 induced, cytoprotection, ATP luminescence, 40 h. actives 0.14% (n = 230,000); active = well fitted curve in the direction sought with a large enough effect; inconclusive = small, poorly fitted or top-dose-only effect, or another doubt; inactive = no such curve, though single readings can be large; an effect the other way counts as inactive or inconclusive; note: % of control where 0% means no effect; nearly all actives have a fitted effect of over 45% in size
#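 Quantitative HTS on tebufenozide-induced (100 nM) PC12 cells expressing HTTQ103 exon 1–GFP; compounds tested as a concentration series; survival measured via cellular ATP.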
# HPGD block: inhibitors of human 15-hydroxyprostaglandin dehydrogenase (HPGD); P15428; purified HPGD, NADH fluorescence kinetic, PGE2 substrate; Potency, µM, inactives show at the top dose activity change, negative = inhibition, actives largely listed as inhibitors; actives 4.3% (n = 150,000); AID 894; note: % is set by controls: 0 for no effect and ±100 for the full control effect
# Target sequence (P15428 whole entry, looked up): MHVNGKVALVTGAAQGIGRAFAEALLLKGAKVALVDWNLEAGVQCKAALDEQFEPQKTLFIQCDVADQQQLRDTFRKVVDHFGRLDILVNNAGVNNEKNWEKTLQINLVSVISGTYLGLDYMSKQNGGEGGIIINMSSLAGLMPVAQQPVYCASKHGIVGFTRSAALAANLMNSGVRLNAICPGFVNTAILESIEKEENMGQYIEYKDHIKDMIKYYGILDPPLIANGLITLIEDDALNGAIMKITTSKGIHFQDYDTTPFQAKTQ
#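 NADH formation kinetics: reaction with 30 uM PGE2 and 1 mM NAD+ (final), 20 nM enzyme, Tris-HCl pH 8 with Tween 20, after 15 min compound preincubation at room temperature. Fluorescence change, last versus first of five reads.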
# ALDH1A1 inh: inhibitors of human aldehyde dehydrogenase 1A1; Purified ALDH1A1, NADH fluorescence, propionaldehyde substrate; Potency, µM (doses to about 75.3 µM), for the others: at the top dose activity, negative = inhibition, actives largely listed as inhibitors; AID 1030; actives 7.3% (n = 220,000);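 note: plate controls were no enzyme wells and a reference inhibitor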
# Target sequence (P00352 whole entry, looked up): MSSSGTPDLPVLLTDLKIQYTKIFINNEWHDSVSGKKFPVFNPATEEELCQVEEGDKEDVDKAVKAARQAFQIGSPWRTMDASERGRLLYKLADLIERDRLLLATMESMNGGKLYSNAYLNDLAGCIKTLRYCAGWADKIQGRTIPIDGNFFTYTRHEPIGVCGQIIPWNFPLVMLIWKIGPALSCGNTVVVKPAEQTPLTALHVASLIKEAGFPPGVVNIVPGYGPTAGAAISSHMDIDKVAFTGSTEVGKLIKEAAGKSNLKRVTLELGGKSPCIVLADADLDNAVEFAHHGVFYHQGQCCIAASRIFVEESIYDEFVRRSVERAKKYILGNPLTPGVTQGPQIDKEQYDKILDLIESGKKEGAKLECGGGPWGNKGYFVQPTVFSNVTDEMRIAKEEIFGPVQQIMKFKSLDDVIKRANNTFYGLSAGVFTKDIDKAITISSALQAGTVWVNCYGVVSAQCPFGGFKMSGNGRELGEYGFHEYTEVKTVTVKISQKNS
# HTT aggregate: reduces HttQ103-GFP aggregates in PC12 cells. PC12 HttQ103-GFP aggregates, Acumen cytometry, 40 h. actives 1.1% (n = 220,000). Potency, µM (doses to about 46.1 µM), for the others: at the top dose activity change, negative = inhibition, most hits filed as inhibitors. AID 1688; active = well fitted curve in the direction sought with a large enough effect; inconclusive = small, poorly fitted or top-dose-only effect, or another doubt; inactive = no such curve, though single readings can be large; an effect the other way counts as inactive or inconclusive; note: % is set by controls: 0 for no effect and ±100 for the full control effect; nearly all actives have a fitted effect of over 60% in size
#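 Multiplexed with ATP-based cell death, this channel scores GFP aggregates in PC12 cells expressing inducible HTTex1-Q103-GFP. Induction used 100 nM tebufenozide; compounds were tested in concentration series.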
# LMNA splice mod: changes lamin A minigene splicing in HeLa cells; HeLa LMNA splicing GFP/RFP minigene ratio, 48 h; Potency, µM (series often up to 46.1 µM), without a hit: at the top dose ratio change, negative = inhibition, hits mostly inhibitors; actives 0.01% (n = 200,000); AID 1487; active = well fitted inhibition curve with a large enough effect in the signal ratio, with a control signal flat, not every such curve was filed as active; inconclusive = small, poorly fitted or top-dose-only effect, or effect the other way, or a change in a side signal; the % refers to the signal ratio; note: % is set by controls: 0 for no effect and ±100 for the full control effect
#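 S3 HeLa stable clones carrying a lamin A-EGFP splicing minigene plus DsRed2 were seeded at 600 cells/well in Opti-MEM with 2% FBS, pin-dosed and incubated 48 h at 37°C. Acumen cytometry (488 nm) gave the GFP/RFP total-intensity ratio.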
# * marks the source's active call; other numbers are inactive results; ? = inconclusive; . = no result given; [ ] = another dose, or the depositor's remark. A selection: hits, their analogues and other compounds. The true share with any hit is near 8.8%. Unless noted, calls come from the whole dose curve; as a rule, active = well fitted inhibition curve with a large enough effect (not every such curve was filed as active); inconclusive = small, poorly fitted or top-dose-only effect, or another doubt; inactive = no such curve, though single readings can be large or run the other way. Potency is the fitted concentration of half-maximal effect.
SMILES,HTT cytoprotect,HPGD block,ALDH1A1 inh,HTT aggregate,LMNA splice mod
CN(C)CCCCNC(=O)c1ccc(-n2c(=O)c(=O)[nH]c3ccccc32)cc1,.,-10%,6%,.,.
O=C(NC1CCCC1)c1ccc(CSc2nc3ccncc3n2Cc2ccc(F)cc2)cc1,.,3.2µM*,-7%,5%,-11%
Cc1cccc(OCC(=O)Nc2ccc(N3CCN(C(=O)c4ccccc4)CC3)cc2)c1,7%[0.074 µM],-13%,?,13µM*,?
COCC(=O)C(C(=O)OC)[C@H](CCc1ccccc1)NC(=O)OC (some centres not stated),19%,-10%,-7%,.,.
COc1ccc2c(c1)CCc1c(C(=O)N3CCCc4ccccc43)noc1-2,3%[10 µM],-23%,4.5µM*,-18%,?
CC1=CC(C)(C)NC(=S)N1c1ccc2ccccc2c1,2%,-17%,-1%,-16%,-10%
Clc1ccc(-n2nnc(-c3nccs3)n2)cc1Cl,-16%[10 µM],.,25µM*,9%[9.22 µM],.
O=C(c1ccco1)N1CCN(Cc2nc(-c3cccs3)no2)CC1,6%[10 µM],.,?,-9%[9.22 µM],6%[46 µM]
CSC(=NNC(=O)c1ccc(O)cc1)SC,2%,16µM*,-9%,-4%,12%
CCc1ccccc1NC(=O)c1cc(=O)c2ccccc2o1,-32%,.,-4%,8%,18%[46 µM]
CCOC(=O)/C=C/CCC/C=C/C(=O)c1ccccc1,2%,-14%,-10%,.,.
O=C(CCCCCn1c(=S)[nH]c2ccc(Br)cc2c1=O)NCC1CCCO1 (configuration not stated),-39%,2.8µM*,-7%,0%[9.22 µM],0%
O=C1CN(C(=O)CSc2nc(-c3ccccc3)cs2)c2ccccc2N1,17%[10 µM],18µM*,7%,-9%,?
CC(C)(C)C1CCC(OC(=O)CN2CCCCC2)CC1 (configuration not stated),13%[10 µM],.,.,0%[9.22 µM],.
COc1ccc(Oc2ncc3ncc(=O)n(C[C@H]4CCCO4)c3n2)cc1,11%,-16%,14µM*,.,.
COC(=O)N[C@@H](/C=C/c1ccccc1)/C(C(=O)OC)=C(\C)NCc1ccccc1,-60%,-12%,0%,.,.
CC(C)NC(=O)c1cc(-c2ccco2)nn1-c1ccc(Cl)cc1,-7%,?,28µM*,-12%,-6%
COc1ccc(CC(=O)NCc2nc3cccnc3n2Cc2ccc(F)cc2)cc1OC,.,.,.,.,-12%[46 µM]
COc1ccc(Nc2oc(COc3ccc(Cl)cc3)nc2C#N)cc1,-23%,28µM*,-6%,?,0%
O=C(Nc1cccc(C(=O)N2CCCCC2)c1)c1nsc2ccccc12,.,.,.,.,-9%[46 µM]
COc1ccc(N=Cc2nc(-c3ccccc3)oc2OC(C)=O)cc1,16%[10 µM],.,.,6%[9.22 µM],.
CC1CCN(C(=O)c2ccc(N(C)S(C)(=O)=O)cc2)CC1,-16%[0.074 µM],14µM*,3%,4%,-1%
O=C(O)C1CCCN1S(=O)(=O)c1ccc(Br)s1 (configuration not stated) (tested in a mixture with another compound),-32%[10 µM],-5%,-9%,7%,-14%
O=c1c2c(-c3ccc([N+](=O)[O-])cc3)csc2nc2n1CCC2,-18%[1.9 µM],22µM*,7.1µM*,-20%,15%
COc1ccc(/C=C/c2ccncc2)cc1OC,-9%[10 µM],?,?,4%,-17%
SMILES,HTT cytoprotect,HPGD block,ALDH1A1 inh,HTT aggregate,LMNA splice mod
O=C(CCC(=O)N/N=C/c1ccccc1O)NCc1ccccc1,4%[10 µM],-27%,-3%,10µM*,4%
COCCn1c(=O)cnc2cnc(N3CCNCC3)nc21,4%,?,?,.,.
CC(C)=CCC/C(C)=C/C=C/C1=CC2(C)CC1(C)C(/C=C(\C)CCC=C(C)C)CC2=O (configuration not stated),?,.,-14%[13.5 µM],.,.
O=C(NCC(=O)N(Cc1cccs1)C(C(=O)NC1CCCC1)c1ccncc1)c1ccco1 (configuration not stated),-14%,-12%,7.9µM*,6%,10%
COC(=O)c1ccc(-c2ccc(Cl)cc2)nc1C,.,-10%,-12%,5%,2%
O=C(NCc1ccco1)c1ccccc1NS(=O)(=O)c1ccc(Cl)s1,-18%,-1%,?,18µM*,?
Cc1c(C(=O)OCC2CCCO2)[nH]c2c1C(=O)CC(c1ccc(N(C)C)cc1)C2 (configuration not stated),3%[10 µM],-12%,11µM*,-9%,?
CCCc1cc(=O)[nH]c(SCC(=O)Nc2sc3c(c2C#N)CCC(C)C3)n1 (configuration not stated),-20%,.,22µM*,7%,-22%[46 µM]
COc1ccc(OCc2cccc(C(=O)NN)c2)cc1,.,-16%,0.32µM*,1%,?
Cc1ccc(Cl)cc1NC(=S)NCCCSC1CCCCC1,-195%,.,?,22µM*,?
CCN1C(=O)/C(=C\C(=O)c2cccs2)c2cc(Br)ccc21,.,.,11µM*,2%,-15%[46 µM]
CCOC(=O)c1ccc2c(c1)nc(SCC(=O)c1ccco1)n2CC,-8%,-29%,?,12%,15%
COc1ccc(-c2cc(C(=O)N3CCCCC3)no2)cc1OC,-21%,14µM*,-9%,-11%,2%
Cc1ccc(Sc2ccc(NC(=O)CCl)cc2)c(C)c1,-6%[10 µM],11µM*,-6%,-4%,-8%
O=C(N1CCN(Cc2ccccc2)CC1)C12CC3CC(CC(C3)C1)C2,-5%[10 µM],-3%,6.3µM*,?,-24%
C=CCc1c(C)nc2c(C)cccc2c1SC(=N)N,-2%[10 µM],.,-5%,-9%[9.22 µM],.
CC1=CC(C)(C)NC(=S)N1c1cccc2ccccc12,-6%[10 µM],1%,22µM*,5%,-3%
C/C(=N/NC(=O)CNC(=O)c1ccccn1)c1ccccc1,-5%[10 µM],?,14µM*,5%,-2%
COC(=O)c1ccc(N)c(N=CC2=C(O)CC(C)(C)CC2=O)c1,.,-22%,20µM*,1%,1%
O=C(Cc1cccs1)Nc1cccc(-c2nc3cc4ccccc4cc3[nH]2)c1,.,?,?,25µM*,?
CC1(C)Oc2ccc(C(=O)NN)cc2NC1=O,-47%,.,1.6µM*,-7%,.
CCOC(=O)c1ccc(NC(=O)C(=O)NCc2ccncc2)cc1,-9%[10 µM],-28%,?,-20%,-3%
Cc1snc(SCC(=O)c2ccc(F)cc2)c1C#N,-2%[10 µM],.,?,?,-14%[46 µM]
CN(C)CCCNS(=O)(=O)c1ccc(Oc2ncc(C(F)(F)F)cc2Cl)cc1,-3%[10 µM],-13%,20%,22µM*,-9%
CCCCCC(O)/C=C/C=C\CCCCCCCC(=O)O (configuration not stated),4%,-2%,4%,.,.
O=C(c1cnccn1)N1CCC[C@@]2(CCN(Cc3cc(C(F)(F)F)cc(C(F)(F)F)c3)C2)C1,13%,-8%,5%,.,.
